GALC G270D act: A Novel Cell-Based Assay to Identify Small Molecules for B -Galactocerebrosidase. AID 1159614, 2016. 145M-Twi-hGALC-G270D cells (Twitcher mouse brain line with human GALC G270D), HMU-beta-Gal fluorescence, 48 h. P54803. 45,000 compounds, 0.1% hits. Potency, µM (top dose mostly 57.5 µM), hits mostly activators; also: potency is read from the fitted curve at half-maximal effect; 0% is about no effect; nearly all actives have a fitted effect of over 65% in size
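Live 145M-Twi cells (Twitcher mouse brain-derived, GALC-null) stably expressing human GALC-G270D, with a wild-type GALC line, were compound-treated. Residual GALC activity was then read as fluorescence from 0.1 mM final HMU-β-gal at pH 5.2; higher signal means activation.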
B2AR arrestin ag: qHTS assay of beta-arrestin-biased ligands of beta2-adrenergic receptor: NCGC Sytravon Library Screen. Beta-2 adrenergic receptor (Homo sapiens), P07550. HTLA Tango cells, beta-arrestin recruitment, luciferase luminescence, 18 h. Potency, µM (series often up to 46.1 µM), actives largely listed as activators. 44,000 tested, under 10 active;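 also: potency is read from the fitted curve at half-maximal effect; 0% = DMSO and full agonism = EC100 isoproterenol or metaproterenol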
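Tango cell line, 1% FBS DMEM; cpd titration up to 46 microM; 18 hr, 37 degrees C, 5% CO2. Luciferin/ATP substrate mix added, 15 min RT, luminescence. %Activity, CRC fitting, curve-class categorization.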
FH mod: Identification of activators of human fumarate hydratase by quantitative high-throughput screening; FH coupled MDH/diaphorase resazurin fluorescence, 15 min; Potency, µM (titrated, usually from 79.9 µM), without a hit: at the highest dose activity change, negative = inhibition, most hits filed as inhibitors; 54,000 compounds, 0.22% hits; AID 1347055, 2019; also: potency is read from the fitted curve at half-maximal effect; % is scaled to controls: 0 for no effect and ±100 for the full control effect; the screen sought activators but most active calls are inhibition curves; nearly all actives have a fitted effect of over 45% in size
GPR32 ag: qHTS for Agonists of Human Resolvin D1 Receptor DRV1. Probable G-protein coupled receptor 32 (Homo sapiens), O75388. CHO-K1 GPR32 beta-arrestin PathHunter luminescence, 90 min; zero percent set by DMSO-only wells. 48,000 compounds, 2.5% hits. activation, % at 76.9 µM. AID 1346428, 2018;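 active = activation of at least 60% and not above a set upper limit, about 1 call in 100 departs from these limits; inconclusive = activation of 40% to 60%, or above that upper limit; inactive = activation under 40%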; also: 0% is about no effect
Target sequence (O75388 whole entry, looked up): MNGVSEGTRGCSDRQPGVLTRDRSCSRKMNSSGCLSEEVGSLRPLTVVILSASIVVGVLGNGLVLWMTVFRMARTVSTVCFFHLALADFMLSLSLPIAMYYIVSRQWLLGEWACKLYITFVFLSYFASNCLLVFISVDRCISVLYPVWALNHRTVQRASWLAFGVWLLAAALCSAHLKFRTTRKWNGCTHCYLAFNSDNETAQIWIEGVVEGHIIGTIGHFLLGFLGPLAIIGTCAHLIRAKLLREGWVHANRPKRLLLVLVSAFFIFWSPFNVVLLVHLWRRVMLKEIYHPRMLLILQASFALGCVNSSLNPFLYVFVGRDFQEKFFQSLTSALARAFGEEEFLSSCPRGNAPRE
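CHO-K1 cells stably expressing ProLink-tagged GPR32 and Enzyme Activator-tagged beta-arrestin were seeded at 2,500 cells/well overnight, exposed to compounds for 90 min at 37 °C, then read by beta-Gal complementation chemiluminescence after 1 h detection reagent.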
HTT-AS promoter: Primary qHTS for Identification of Small Molecule Activators of Huntingtin-Antisense Promoter Activity. HEK293 HTT-AS promoter firefly luciferase reporter, 24 h; response scale: percent change from vehicle, -100% = no light. Potency, µM (doses to about 57.5 µM), for the others: at the top dose activity change, positive = activation, most hits filed as activators. 48,000 compounds, 0.24% hits; also: potency is read from the fitted curve at half-maximal effect; nearly all actives have a fitted effect of over 55% in size
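Quantitative HTS used concentration series of up to 57.5 uM final on HEK293 luciferase reporter cells, 24 h at 37 degrees C. Readout was Dual-Glo firefly luminescence.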
HTT prom inh: Primary qHTS for Identification of Small Molecule Inhibitors of Huntingtin Promoter Activity; HEK293 HTT promoter firefly luciferase reporter, 24 h; Potency, µM (doses to about 57.5 µM), for the others: top-dose activity change, negative = inhibition, actives largely listed as inhibitors; 48,000 compounds, 0.93% hits; also: potency is read from the fitted curve at half-maximal effect; nearly all actives have a fitted effect of over 50% in size
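HEK293 luciferase promoter-reporter cells (2,500/well) plated 24 h, then compounds added at up to 57.5 uM final for 24 h at 37 °C. Firefly luminescence by Dual-Glo, normalized to vehicle (0%) and zero RLU (-100%).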
* hit, by the source's call; i = inactive; ? = inconclusive; / = not tested or not shown; [ ] = remark or other dose. The list is not random: actives were taken first. Their share in the collection is about 3.7%. Unless noted, calls follow the shape of the dose curve; as a rule, active = well fitted curve in the direction sought with a large enough effect; inconclusive = small, poorly fitted or top-dose-only effect, or another doubt; inactive = no such curve, though single readings can be large; an effect the other way counts as inactive or inconclusive.

SMILES	GALC G270D act	B2AR arrestin ag	FH mod	GPR32 ag	HTT-AS promoter	HTT prom inh
CC(=O)c1cccc(NC(=O)c2noc3c2CSc2ccccc2-3)c1	i	i	6%	-11	1.4µM*	52%
C=C(C(=O)OC)[C@]12O[C@@](C)(CC[C@@]3(O)/C(=C\C)C(=O)O[C@]3(C)C[C@@H]1OC(=O)C(CO)CN1CCCC1C(=O)O)CC2=O (stereo partly specified)	/	/	-2%[20.6 µM]	/	/	/
Cc1nc(N2CCCC2)ncc1C(=O)Nc1ccc(OC(F)(F)F)cc1	i	i	-7%	39	-26%	?
O=c1cc[nH]c(=S)[nH]1	i	/	-15%[53.3 µM]	68*	11%	-4%
CN(C)Cc1cccc(N=C(c2ccccc2)c2c(O)[nH]c3cc(C(N)=O)ccc23)c1	/	/	-7%	/	/	/
O=C(NCc1ccccc1-c1ccccc1C(=O)NCCc1ccccn1)OCc1ccccc1	/	/	0%	/	/	/
COc1ccc(OC)c(CCNC(=O)C(C)n2nc(C)c3c(C)n(-c4ccc(C)cc4)nc3c2=O)c1 (stereo unspecified)	i	i	-12%	9	-88%	1.6µM*
O=C(Nc1ccc(S(=O)(=O)Nc2ccccc2)cc1)N1CCCC1	i	?	-6%	19	-16%	-18%
Cc1cccc(N2CCN(C(=O)C3CCCN(S(=O)(=O)c4ccc5c(c4)oc(=O)n5C)C3)CC2)c1C (stereo unspecified)	i	i	-16%	6	-45%	5µM*
CC(C)c1ccc(S(=O)(=O)c2cnc(SCC(=O)Nc3cccc(C(F)(F)F)c3)nc2N)cc1	i	i	?	76*	-39%	?
CNC(=O)[C@H]1O[C@@H](n2cnc3c(NCc4cccc(I)c4)ncnc32)[C@H](O)C1O (stereo partly specified)	/	/	-7%[53.3 µM]	/	/	/
CCc1ccc(NC(=O)CN2C(=O)c3cccc4cccc2c34)cc1	/	i	/	120*	/	/
COc1ccccc1NC(=O)CN1C(=O)CCSc2ccccc21	i	i	-37%	-7	-14%	-15%
O=C(Nc1ccccc1F)c1ccc2c(Cl)c3c(nc2c1)CCC3	i	i	?	22	-68%	13µM*
COC(=O)c1cc2sccc2n1CC(=O)Nc1cc(Cl)ccc1OC	i	i	-2%	26	-85%	28µM*
COc1ccc(CCNc2ncnc3c2cnn3-c2ccc(F)cc2)cc1	i	i	9%	66*	-20%	-6%
COC(=O)C[C@@H]1C(C(=O)O)=CO[C@@H](O[C@@H]2O[C@H](CO)[C@@H](O)[C@H](O)[C@H]2O)/C1=C\COC(=O)/C=C\c1ccccc1	/	/	23%[53.3 µM]	/	/	/
Cc1ccc(NC(=O)Nc2ccc3snnc3c2)cc1C	i	i	-3%	66*	-21%	-7%
Cc1ccc2nc3c(cc(C(=O)NC4CCCC4)c(=N)n3C(C)C)c(=O)n2c1	i	i	-15%	-6	22%	1%
O=C1CCSc2ccc(S(=O)(=O)Nc3cccc(C(F)(F)F)c3)cc2N1	i	i	-12%	109*	-34%	-39%
NS(=O)(=O)c1ccc(NC(=O)CN2C(=O)COc3ccc(Cl)cc32)cc1	i	i	-13%	93*	-9%	-16%[11.5 µM]
Cc1ccc2nc3c(c(Nc4ccc(C)c(C)c4)c2c1)CCC3	i	i	-10%	101*	-47%	?
CCc1ccccc1Nc1cc(C(=O)NCCCN(C)C2CCCCC2)c2ccccc2n1	i	i	-1%	79*	-26%	-21%
CC(C)(C)c1ccc(OCC(=O)Nc2ccc(S(=O)(=O)Nc3ncccn3)cc2)cc1	i	i	-13%	79*	27%	-5%
COc1ccccc1/C=C/c1nc(C#N)c(N2CCN(C)CC2)o1	28µM*	i	-18%	-8	-11%	6%
SMILES	GALC G270D act	B2AR arrestin ag	FH mod	GPR32 ag	HTT-AS promoter	HTT prom inh
COc1ccc(CCNc2ncnc3c2cnn3-c2cccc(Cl)c2)cc1	i	i	-1%	114*	-25%	-44%
COC(=O)[C@]1(Cc2ccc(O)c(CC=C(C)C)c2)OC(=O)C(O)=C1c1ccc(O)cc1	/	/	-2%[53.3 µM]	/	/	/
O=c1cc[nH]c(=O)[nH]1	i	/	1%[53.3 µM]	45	2%	0%
C=C1CC2(C(=O)O)CC1CCC2C1(C)CCCC2(C)C(=O)OC(O)C21 (stereo unspecified)	/	/	8%[53.3 µM]	/	/	/
CCOC(=O)C1=C(CN2CCN(c3ccc(OC)cc3)CC2)NC(=O)NC1c1ccc(OC)cc1 (stereo unspecified)	i	i	-10%	-18	-25%	?
Cc1ccc(C)c(N(C)C(=O)Cc2c(C(=O)O)[nH]c3ccc(Cl)cc23)c1	i	i	-18%	70*	-25%	-22%
Cc1cc(-c2cc(O)ccc2Cl)cc2nnc(Nc3ccc(OCCN4CCCC4)cc3)nc12	/	/	0%	/	/	/
COc1cccc(-c2nn3c(=O)cc(CN4CCN(C(=O)/C=C/c5ccccc5)CC4)nc3s2)c1	i	i	7%	46	-8%	-6%
O=C(NC[C@H](O)CN1CCc2ccccc2C1)c1ccnc(NC2CCC2)c1	/	/	10%	/	/	/
COc1ccc(CCNC(=O)CSc2cn(CCNC(=O)c3ccc(OC)c(OC)c3)c3ccccc23)cc1OC	i	i	-16%	7	-31%	?
Oc1cccc(C(Nc2ccccn2)c2ccc3cccnc3c2O)c1Cl (stereo unspecified)	/	?	/	81*	/	/
CC(C)n1c(=N)c(C(=O)NCc2ccccc2)cc2c(=O)n3ccccc3nc21	i	i	-19%	-8	-20%	-5%
CCOc1ccccc1N1CC(c2nc3ccccc3n2CCOc2ccc(OC)cc2)CC1=O (stereo unspecified)	i	i	?	80*	-47%	?
COC(=O)c1cc2sc(Cl)cc2n1CC(=O)Nc1cc(OC)cc(OC)c1	i	i	-5%	89*	7%	-23%

Assay outcomes (PubChem BioAssay)
